Data as given in PubChem BioAssay (NCI).
The panel holds about 83,000 compounds, 20% with a hit somewhere; the sample as a whole holds those more often.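 Step 1: grow cells in 96-well plates. Step 2: add test compound at a single concentration. Step 3: incubate 48 h. Step 4: record percent growth.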 The source made the active and inactive calls. How the source made its calls: active means growth percent below 10; inactive means the rest.

Assays:
Experiment in all cases: NCI-60 one-dose screen, 48 h (100 = growth as untreated, 0 = no growth, -100 = all killed)
Settings in all cases: 10 µM unless noted
HCT-15 colon = system: HCT-15 colon
HT29 colon = system: HT29 colon
SNB-75 CNS = system: SNB-75 CNS
SNB-19 CNS = system: SNB-19 CNS
U251 CNS = system: U251 CNS
PC-3 prostate = system: PC-3 prostate
SK-MEL-5 melanoma = system: SK-MEL-5 melanoma
UACC-62 melanoma = system: UACC-62 melanoma
LOX IMVI melanoma = system: LOX IMVI melanoma
SK-MEL-28 melanoma = system: SK-MEL-28 melanoma

Measured: growth

CN1CCN(S(=O)(=O)O[C@@H]2C(=O)N(c3cc4c5ccccc5ccc4c4ccccc34)[C@H]2c2ccc(F)cn2)CC1
inactive: HCT-15 colon 84.8% | HT29 colon 82% | SNB-75 CNS 74.6% | SNB-19 CNS 85% | U251 CNS 78.6% | PC-3 prostate 63.9% | SK-MEL-5 melanoma 88.7% | UACC-62 melanoma 86.5% | LOX IMVI melanoma 84.5% | SK-MEL-28 melanoma 113%

COc1ccc(-c2cs/c(=N\N=C\c3ccc(O)cc3O)n2/N=C/c2ccc(O)cc2O)cc1
inactive: SNB-75 CNS 29.7%
active: HCT-15 colon -53.1% | HT29 colon -29% | SNB-19 CNS 5.62% | U251 CNS -35.8% | PC-3 prostate -67.3% | SK-MEL-5 melanoma -38.6% | UACC-62 melanoma -36.3% | LOX IMVI melanoma -36% | SK-MEL-28 melanoma -22.9%

Cc1nnc(/N=C2\NC(=O)/C(=C/c3ccsc3)S2)s1
inactive: HCT-15 colon 88% | HT29 colon 90.6% | SNB-75 CNS 74.3% | SNB-19 CNS 100% | U251 CNS 94.6% | PC-3 prostate 89.6% | SK-MEL-5 melanoma 98.4% | UACC-62 melanoma 102% | LOX IMVI melanoma 87.7% | SK-MEL-28 melanoma 101%

COc1cc(C2CC(c3ccc(Nc4nc(NCCO)nc(NCCO)n4)cc3)=NN2c2cc(Cl)cc(Cl)c2)cc(OC)c1OC (stereo not given)
active: HT29 colon -47% | SNB-75 CNS -14.6% | U251 CNS -36.2% | PC-3 prostate -42.1% | SK-MEL-5 melanoma -45.8% | UACC-62 melanoma 2.21% | LOX IMVI melanoma -60.2% | SK-MEL-28 melanoma -70%
inactive: HCT-15 colon 16.3% | SNB-19 CNS 17.4%

Cc1nc(C)c(C)nc1C
inactive: HCT-15 colon 109% | HT29 colon 97% | SNB-75 CNS 101% | SNB-19 CNS 99.2% | U251 CNS 96.7% | PC-3 prostate 98.3% | SK-MEL-5 melanoma 102% | UACC-62 melanoma 101% | LOX IMVI melanoma 101% | SK-MEL-28 melanoma 113%

COc1cc(C(C)c2ccc3c(ccn3C)c2)cc(OC)c1OC (stereo not given)
active: HT29 colon 3.88% | SK-MEL-5 melanoma -51.8%
inactive: HCT-15 colon 15.9% | SNB-75 CNS 47% | SNB-19 CNS 33.5% | U251 CNS 14.4% | PC-3 prostate 23.2% | UACC-62 melanoma 32.7% | LOX IMVI melanoma 23.2% | SK-MEL-28 melanoma 67%

COc1cc2c(cc1OCCCOc1cc3c(cc1OC)C(=O)N1CC(F)(F)C[C@H]1C=N3)N=C[C@@H]1CC(F)(F)CN1C2=O
inactive: HCT-15 colon 94.4% | HT29 colon 11.8% | SNB-19 CNS 24.3% | U251 CNS 18% | LOX IMVI melanoma 16%
active: SNB-75 CNS -8.01% | PC-3 prostate 3.21% | SK-MEL-5 melanoma -77.3% | UACC-62 melanoma -71.2% | SK-MEL-28 melanoma -1.8%

C[C@H](Oc1cc(-c2cnn(C3CCNCC3)c2)cnc1N)c1c(Cl)ccc(F)c1Cl
inactive: HCT-15 colon 43.2% | HT29 colon 12.4% | SNB-75 CNS 76.3% | SNB-19 CNS 65.6% | U251 CNS 37.6% | PC-3 prostate 45.9% | SK-MEL-5 melanoma 59% | UACC-62 melanoma 60.2%
active: LOX IMVI melanoma 8.87% | SK-MEL-28 melanoma -46.5%

FC(F)(F)c1ccc2c(Nc3cccc(C4CC(c5ccccc5)=NN4c4ccc(Cl)cc4)c3)ccnc2c1 (stereo not given)
inactive: HT29 colon 19% | SNB-75 CNS 70% | SNB-19 CNS 41.4% | U251 CNS 29.3% | PC-3 prostate 34% | SK-MEL-5 melanoma 75.1% | UACC-62 melanoma 49.4% | SK-MEL-28 melanoma 48.6%
active: HCT-15 colon 5.61% | LOX IMVI melanoma -53.9%

Cc1cccc(C)c1NCc1nnc(-c2ccco2)o1
inactive: HCT-15 colon 103% | HT29 colon 93.9% | SNB-75 CNS 85.5% | SNB-19 CNS 101% | U251 CNS 96.9% | PC-3 prostate 81% | SK-MEL-5 melanoma 96.3% | UACC-62 melanoma 90.1% | LOX IMVI melanoma 93.5% | SK-MEL-28 melanoma 110%

O=C1NN(c2ccccc2)C(c2ccc(Cl)cc2)N2CCC[C@H]12 (stereo not given in full)
inactive: HCT-15 colon 92.9% | HT29 colon 101% | SNB-75 CNS 75.6% | SNB-19 CNS 94.6% | U251 CNS 101% | PC-3 prostate 99.6% | SK-MEL-5 melanoma 96.1% | UACC-62 melanoma 87.3% | LOX IMVI melanoma 87.8% | SK-MEL-28 melanoma 104%

C=C1C(=O)O[C@H]2[C@H]1CC/C(COC(=O)c1cc3ccccc3o1)=C\CC[C@@]1(C)O[C@@H]21
inactive: SNB-75 CNS 76.5% | SNB-19 CNS 16.7% | U251 CNS 15.4%
active: HCT-15 colon -68.6% | HT29 colon -49.6% | PC-3 prostate -8.8% | SK-MEL-5 melanoma 7.03% | UACC-62 melanoma -37.7% | LOX IMVI melanoma -89.3% | SK-MEL-28 melanoma -48%

C=C1C(=O)O[C@H]2[C@H]1CC/C(COC(=O)n1ccnc1)=C\CC[C@@]1(C)O[C@@H]21
inactive: HCT-15 colon 83.5% | HT29 colon 100% | SNB-75 CNS 92.8% | SNB-19 CNS 99% | U251 CNS 99.1% | PC-3 prostate 90.1% | SK-MEL-5 melanoma 98.5% | UACC-62 melanoma 91.6% | LOX IMVI melanoma 90.4% | SK-MEL-28 melanoma 102%

COc1ccc(C(=O)c2cc(OC)c(OC)c(OC)c2)cc1OC(=O)CCl
inactive: HCT-15 colon 17% | HT29 colon 21.6% | SNB-75 CNS 60.8% | SNB-19 CNS 31.3% | PC-3 prostate 17% | UACC-62 melanoma 45.2% | LOX IMVI melanoma 19% | SK-MEL-28 melanoma 60.8%
active: U251 CNS -16.9% | SK-MEL-5 melanoma -34%

COc1ccc(NC(=O)c2ccc(Nc3ncnc4[nH]c(C)c(C)c34)cc2)cc1
inactive: HCT-15 colon 103% | HT29 colon 103% | SNB-75 CNS 93.5% | SNB-19 CNS 105% | U251 CNS 101% | PC-3 prostate 109% | SK-MEL-5 melanoma 98.6% | UACC-62 melanoma 99.6% | LOX IMVI melanoma 104% | SK-MEL-28 melanoma 102%

CCCCCCC/C=C/[C@H]1O[C@]23C(=O)C[C@@]4(C[C@@H](OC5OC(CO)C(O)C(O)C5O)C[C@@H]4[C@H]2C=C1C)OC3=O (stereo not given in full)
active: HCT-15 colon -5.27% | HT29 colon 0.865% | U251 CNS -2.96% | SK-MEL-5 melanoma 8.74% | LOX IMVI melanoma -67.7% | SK-MEL-28 melanoma -5.61%
inactive: SNB-75 CNS 70.6% | SNB-19 CNS 21.2% | PC-3 prostate 21% | UACC-62 melanoma 14.2%

O=c1[nH]c(-c2cccc(F)c2)cc2cc(F)ccc12
inactive: HCT-15 colon 16.7% | SNB-75 CNS 12.1% | SNB-19 CNS 26.6% | U251 CNS 21.6% | PC-3 prostate 16.3% | SK-MEL-5 melanoma 42.2% | UACC-62 melanoma 36.4% | LOX IMVI melanoma 43.3% | SK-MEL-28 melanoma 61.7%
active: HT29 colon 6.64%

COc1cc(C2=N/C(=C\c3cc4ccccc4nc3Oc3ccccc3)C(=O)N2C(=N)N)cc(OC)c1OC
active: SNB-75 CNS 6.51%
inactive: HCT-15 colon 91.3% | HT29 colon 64.2% | SNB-19 CNS 32.3% | U251 CNS 50.6% | PC-3 prostate 70.4% | SK-MEL-5 melanoma 83.5% | UACC-62 melanoma 50% | LOX IMVI melanoma 66.9% | SK-MEL-28 melanoma 78.4%

C=CCn1c(SCC(=O)Nc2ccc(C(=O)/C=C/c3ccc(Cl)cc3)cc2)nnc1-c1cc(OC)c(OC)c(OC)c1
inactive: HCT-15 colon 89.7% | HT29 colon 97.4% | SNB-75 CNS 86.2% | SNB-19 CNS 85.3% | U251 CNS 90.7% | PC-3 prostate 75.2% | SK-MEL-5 melanoma 63.5% | UACC-62 melanoma 70.4% | LOX IMVI melanoma 91.8% | SK-MEL-28 melanoma 106%

O=c1[nH]nc(-c2ccccc2)c2sc(NC(=S)Nc3ccc(Cl)cc3)nc12
inactive: HCT-15 colon 89.9% | HT29 colon 74.8% | SNB-75 CNS 84.1% | SNB-19 CNS 102% | U251 CNS 92.1% | PC-3 prostate 92% | SK-MEL-5 melanoma 101% | UACC-62 melanoma 92.6% | LOX IMVI melanoma 92.4% | SK-MEL-28 melanoma 110%

CCOC(=O)c1c(C)nc2c(c1N)/C(=C/c1ccc[nH]1)C(=O)N2Cc1ccc(C(F)(F)F)cc1
inactive: HCT-15 colon 68.8% | HT29 colon 70% | SNB-75 CNS 25.3% | SNB-19 CNS 36.3% | U251 CNS 25.2% | PC-3 prostate 52.1% | SK-MEL-5 melanoma 82.2% | UACC-62 melanoma 81.8% | LOX IMVI melanoma 56.7% | SK-MEL-28 melanoma 89.6%

CCCCN(CCCC)CC(CN(CC)CC)OC(=O)Nc1ccccc1 (stereo not given)
inactive: HCT-15 colon 63.4% | HT29 colon 37.1% | SNB-75 CNS 78.3% | SNB-19 CNS 107% | U251 CNS 96.8% | PC-3 prostate 89.6% | SK-MEL-5 melanoma 100% | UACC-62 melanoma 111% | LOX IMVI melanoma 87.7% | SK-MEL-28 melanoma 105%

CSc1nc(-c2ccco2)c2c(N)[nH]nc2n1
inactive: HCT-15 colon 102% | HT29 colon 93.6% | SNB-75 CNS 103% | SNB-19 CNS 110% | U251 CNS 103% | PC-3 prostate 101% | SK-MEL-5 melanoma 100% | UACC-62 melanoma 92.2% | LOX IMVI melanoma 92.3% | SK-MEL-28 melanoma 112%

NS(=O)(=O)c1ccc(N2Cc3cc(Cl)ccc3OC3=C2C(=O)N(CC2CCCCC2)C3=O)cc1
active: HCT-15 colon -79.2% | HT29 colon -67.4% | SNB-75 CNS -98.4% | SNB-19 CNS -6.19% | U251 CNS -91.3% | PC-3 prostate -61.9% | SK-MEL-5 melanoma -94.4% | UACC-62 melanoma -76.1% | LOX IMVI melanoma -86.2% | SK-MEL-28 melanoma -93.1%

CC(=O)c1cnc(-c2ccccc2)nc1CBr
active: LOX IMVI melanoma -39.9%
inactive: HCT-15 colon 63.5% | HT29 colon 43.5% | SNB-75 CNS 73.4% | SNB-19 CNS 81% | U251 CNS 79.5% | PC-3 prostate 73% | SK-MEL-5 melanoma 91.6% | UACC-62 melanoma 84.3% | SK-MEL-28 melanoma 104%

CC(C)C1=C[C@@]23CC[C@H]4[C@](C)(COCCC#N)CCC[C@]4(C)[C@H]2C[C@@H]1[C@@H]1[C@H]3[C@@H](OCCC#N)CC[C@@H]1OCCC#N
inactive: HCT-15 colon 22.8% | HT29 colon 12.1% | SNB-75 CNS 80.3% | SNB-19 CNS 50.3% | U251 CNS 29.1% | SK-MEL-5 melanoma 39.1% | UACC-62 melanoma 45.3% | LOX IMVI melanoma 40.1% | SK-MEL-28 melanoma 48.7%
active: PC-3 prostate 9.6%
